Laboratory results reported in PubChem BioAssay (EPA / NIEHS).
Activity calls are given as the source filed them. Rule for the calls: active = hit-call score of the fitted dose curve at least 0.9, where 1 is the maximum; inactive = score below 0.9.

Assays:
[1] = read-out: Interleukin-1 alpha (IL1a), IL1A (gene 3552); experiment: BSK_KF3CT_IL1a: BioMAP Diversity Plus: KF3CT Assay for Interleukin-1 alpha (IL1a) Biomarker Activity (AID 2283070); conditions: primary human keratinocytes with fibroblasts; actives raise or lower the signal
Summary of the method: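 Chemicals were dosed onto co-cultured human keratinocytes and foreskin fibroblasts, IL-1a was quantified by ELISA at 24 h, and activity was fitted in both directions relative to DMSO controls.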

[2] = read-out: Transforming growth factor beta 1 (TGFb1), TGFB1 (gene 7040); experiment: BSK_KF3CT_TGFb1: BioMAP Diversity Plus: KF3CT Assay for Transforming growth factor beta 1 (TGFb1) Biomarker Activity (AID 2283072); conditions: primary human keratinocytes with fibroblasts; actives raise or lower the signal
Summary of the method: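 Signal changes in either direction, relative to DMSO, define activity here. TGF-b1 is read by ELISA from a human keratinocyte-fibroblast co-culture 24 h post-dose.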

[3] = read-out: C-C motif chemokine 2 (Homo sapiens) (UniProt P13500); experiment: BSK_KF3CT_MCP1: BioMAP Diversity Plus: KF3CT Assay for Monocyte Chemoattractant Protein 1 (MCP1/CCL2) Biomarker Activity (AID 2283073); conditions: primary human keratinocytes with fibroblasts; actives raise or lower the signal
Summary of the method: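 Keratinocytes and foreskin fibroblasts were co-cultured, dosed with chemical, and sampled 24 h later. MCP-1 was quantified by ELISA, and the endpoint was analyzed with bidirectional fitting using DMSO as negative control.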

[4] = read-out: Matrix Metallopeptidase 9 (MMP9), MMP9 (gene 4318); experiment: BSK_KF3CT_MMP9: BioMAP Diversity Plus: KF3CT Assay for Matrix Metallopeptidase 9 (MMP9) Biomarker Activity (AID 2283074); conditions: primary human keratinocytes with fibroblasts; actives raise or lower the signal;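 for AC50: MMP9 protein level quantified by ELISA in the co-culture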
Summary of the method: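 Human keratinocyte/foreskin fibroblast co-culture; compound added; 24 h; MMP-9 by ELISA; bidirectional fit vs DMSO baseline.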

[5] = read-out: urokinase plasminogen activator (uPA), PLAU (gene 5328); experiment: BSK_KF3CT_uPA: BioMAP Diversity Plus: KF3CT Assay for urokinase plasminogen activator (uPA) Biomarker Activity (AID 2283075); conditions: primary human keratinocytes with fibroblasts; actives raise or lower the signal
Summary of the method: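 ELISA readout of uPA, analyzed for signal gain or loss relative to DMSO, from a human primary keratinocyte–foreskin fibroblast co-culture measured 24 h after chemical treatment.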

CD40, CD40 (gene 958) [6] = experiment: BSK_LPS_CD40: BioMAP Diversity Plus: LPS Assay for CD40 Biomarker Activity (AID 2283076); conditions: primary human HUVEC with PBMC; actives raise or lower the signal
Summary of the method: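 CD40 signal, measured by ELISA, is fitted in both directions relative to DMSO vehicle. The system is an LPS-driven human vascular primary co-culture of endothelial cells and PBMC, sampled 24 h after compound addition.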

[7] = read-out: E-selectin (Homo sapiens) (UniProt P16581); experiment: BSK_LPS_Eselectin: BioMAP Diversity Plus: LPS Assay for Eselectin Biomarker Activity (AID 2283077); conditions: primary human HUVEC with PBMC; actives raise or lower the signal
Summary of the method: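 Signal of E-selectin, detected by ELISA, served as the endpoint; cells were umbilical vein endothelium with PBMC, read 24 h after treatment. DMSO defined baseline, and both increases and decreases were fitted.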

[8] = read-out: Interleukin-8 (IL8), CXCL8 (gene 3576); experiment: BSK_LPS_IL8: BioMAP Diversity Plus: LPS Assay for Interleukin-8 (IL8) Biomarker Activity (AID 2283078); conditions: primary human HUVEC with PBMC; actives raise or lower the signal
Summary of the method: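 Endothelial cells and PBMC from human donors are co-cultured, treated with chemicals and LPS, then assayed for IL-8 by ELISA after 24 h. Parallel SRB staining (0.1% SRB after 10% TCA fixation, 560 nm) flags cytotoxicity.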

[9] = BSK_LPS_SRB: Viability Assessment in the BioMAP Diversity Plus: LPS Assay (AID 2283079); conditions: primary human HUVEC with PBMC;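 note: total protein by sulforhodamine B absorbance as a cytotoxicity measure; measured one day after compound addition; fitted in both directions against DMSO so loss or gain of signal counts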
Summary of the method: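 Overt cytotoxicity was gauged by sulforhodamine B total-protein staining in a primary human vascular endothelial and mononuclear cell co-culture 24 h post-dosing. Activity was fitted in both directions relative to DMSO.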

[10] = read-out: Interleukin-1 alpha (IL1a), IL1A (gene 3552); experiment: BSK_LPS_IL1a: BioMAP Diversity Plus: LPS Assay for Interleukin-1 alpha (IL1a) Biomarker Activity (AID 2283080); conditions: primary human HUVEC with PBMC; actives raise or lower the signal
Summary of the method: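 Measured: IL-1 alpha via ELISA at 24 h in LPS-activated human umbilical vein endothelium–PBMC co-culture. Baseline: DMSO, bidirectional fitting.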

[11] = read-out: Monocyte Chemoattractant Protein-1 (MCP1), CCL2 (gene 6347); experiment: BSK_LPS_MCP1: BioMAP Diversity Plus: LPS Assay for Monocyte Chemoattractant Protein-1 (MCP1) Biomarker Activity (AID 2283081); conditions: primary human HUVEC with PBMC; actives raise or lower the signal
Summary of the method: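 LPS-stimulated HUVEC/PBMC co-culture; chemical, 24 h; MCP-1 by ELISA; bidirectional fit vs DMSO; cytotoxicity via SRB (0.1% stain, 10% TCA fix, 560 nm) in parallel wells.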

[12] = BSK_LPS_PGE2: BioMAP Diversity Plus: LPS Assay for Prostaglandin E2 (PGE2) Biomarker Activity (AID 2283082); conditions: primary human HUVEC with PBMC; actives raise or lower the signal;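 for AC50: secreted prostaglandin E2 measured by ELISA in LPS-stimulated co-culture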
Summary of the method: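 Endpoint derived from bidirectional curve fitting versus DMSO of ELISA-measured PGE2 in LPS-stimulated human primary vascular co-culture (HUVEC with PBMC) harvested at 24 h.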

[13] = read-out: Macrophage colony-stimulating factor (MCSF), CSF1 (gene 1435); experiment: BSK_LPS_MCSF: BioMAP Diversity Plus: LPS Assay for Macrophage colony-stimulating factor (MCSF) Biomarker Activity (AID 2283083); conditions: primary human HUVEC with PBMC; actives raise or lower the signal
Summary of the method: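 Compound is added to a human vascular primary co-culture of umbilical vein endothelium and blood mononuclear cells. After 24 h, M-CSF is quantified by ELISA. Signal changes are fitted in both directions against DMSO.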

[14] = read-out: Tissue Factor, F3 (gene 2152); experiment: BSK_LPS_TissueFactor: BioMAP Diversity Plus: LPS Assay for Tissue Factor Biomarker Activity (AID 2283084); conditions: primary human HUVEC with PBMC; actives raise or lower the signal
Summary of the method: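 In this co-culture system of umbilical vein endothelium with PBMC, stimulated with LPS, cell-surface CD142 is detected by ELISA at 24 h. Endpoint values derive from bidirectional fitting, DMSO serving as baseline.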

[15] = read-out: Tumor necrosis factor (Homo sapiens) (UniProt P01375); experiment: BSK_LPS_TNFa: BioMAP Diversity Plus: LPS Assay for Tumour Necrosis Factor alpha (TNFa) Biomarker Activity (AID 2283085); conditions: primary human HUVEC with PBMC; actives raise or lower the signal;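 for AC50: TNFa protein level quantified by ELISA in the co-culture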
Summary of the method: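 Primary human vascular co-culture of HUVEC and PBMC; TNFa ELISA 24 h after treatment, analysed as increase or decrease relative to DMSO control.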

[16] = read-out: Vascular cell adhesion molecule 1 (VCAM1), VCAM1 (gene 7412); experiment: BSK_LPS_VCAM1: BioMAP Diversity Plus: LPS Assay for Vascular cell adhesion molecule 1 (VCAM1) Biomarker Activity (AID 2283086); conditions: primary human HUVEC with PBMC; actives raise or lower the signal
Summary of the method: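 Primary human vascular co-culture (umbilical vein endothelium plus PBMC) stimulated with LPS received chemical; 24 h later VCAM-1 was read by ELISA. Overt cytotoxicity was assessed by sulforhodamine B staining of parallel cultures at the same time point.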

CD38, CD38 (gene 952) = experiment: BSK_SAg_CD38: BioMAP Diversity Plus: SAg Assay for CD38 Biomarker Activity (AID 2283087); conditions: primary human HUVEC with PBMC; actives raise or lower the signal
Summary of the method: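 Fluorescence ELISA of cell-surface CD38 served as the read-out, with either increase or decrease fitted against DMSO controls. Cells were a human umbilical vein endothelium plus PBMC co-culture under SEB/TSST-1 stimulation, measured 24 h after dosing.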

CD40, CD40 (gene 958) [17] = experiment: BSK_SAg_CD40: BioMAP Diversity Plus: SAg Assay for CD40 Biomarker Activity (AID 2283088); conditions: primary human HUVEC with PBMC; actives raise or lower the signal
Summary of the method: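 Fluorescence ELISA read-out of CD40 from umbilical vein endothelium plus peripheral blood mononuclear cells, sampled 24 h after dosing. Values come from bidirectional curve fitting with DMSO as baseline.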

CD69, CD69 (gene 969) = experiment: BSK_SAg_CD69: BioMAP Diversity Plus: SAg Assay for CD69 Biomarker Activity (AID 2283089); conditions: primary human HUVEC with PBMC; actives raise or lower the signal
Summary of the method: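 Endothelial/PBMC co-culture; chemical added; 24 h incubation; CD69 ELISA with fluorescence detection; bidirectional fit vs DMSO.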

[18] = read-out: TIMP metallopeptidase inhibitor 2 (TIMP2), TIMP2 (gene 7077); experiment: BSK_KF3CT_TIMP2: BioMAP Diversity Plus: KF3CT Assay for TIMP metallopeptidase inhibitor 2 (TIMP2) Biomarker Activity (AID 2283071); conditions: primary human keratinocytes with fibroblasts; actives raise or lower the signal
Summary of the method: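 Keratinocyte–fibroblast co-culture, 24 h exposure; TIMP-2 ELISA, DMSO-normalised bidirectional fit. Parallel SRB (0.1%, TCA-fixed, 560 nm) total-protein staining gauges cytotoxicity.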

Measured: AC50

Sequence of Tumor necrosis factor (Homo sapiens) (P01375 whole entry, looked up): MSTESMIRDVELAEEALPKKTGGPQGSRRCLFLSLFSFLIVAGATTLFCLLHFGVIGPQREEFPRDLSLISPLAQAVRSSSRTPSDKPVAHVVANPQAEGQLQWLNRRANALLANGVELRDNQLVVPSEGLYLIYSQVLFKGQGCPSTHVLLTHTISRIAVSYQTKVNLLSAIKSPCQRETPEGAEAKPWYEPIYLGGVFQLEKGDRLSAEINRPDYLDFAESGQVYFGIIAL
Sequence of E-selectin (Homo sapiens) (P16581 whole entry, looked up): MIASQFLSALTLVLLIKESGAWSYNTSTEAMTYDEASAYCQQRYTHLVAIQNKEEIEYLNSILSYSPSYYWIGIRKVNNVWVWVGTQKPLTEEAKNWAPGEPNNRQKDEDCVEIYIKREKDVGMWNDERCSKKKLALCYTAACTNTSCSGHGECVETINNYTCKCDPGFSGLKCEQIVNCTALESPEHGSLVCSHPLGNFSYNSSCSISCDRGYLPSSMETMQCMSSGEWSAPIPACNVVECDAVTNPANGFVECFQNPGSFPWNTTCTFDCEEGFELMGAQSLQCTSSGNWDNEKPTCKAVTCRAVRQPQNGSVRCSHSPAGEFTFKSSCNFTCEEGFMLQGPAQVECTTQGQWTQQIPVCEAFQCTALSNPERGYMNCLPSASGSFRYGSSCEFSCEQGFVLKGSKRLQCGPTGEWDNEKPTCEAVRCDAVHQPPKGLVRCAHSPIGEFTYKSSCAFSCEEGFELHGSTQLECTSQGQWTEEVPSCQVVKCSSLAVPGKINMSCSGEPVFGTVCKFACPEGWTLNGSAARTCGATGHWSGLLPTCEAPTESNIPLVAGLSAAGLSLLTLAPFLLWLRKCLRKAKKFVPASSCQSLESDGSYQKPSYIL

COc1nc(C)nc(NC(=O)NS(=O)(=O)c2ccccc2OCCCl)n1
not listed: [18]
inactive: all other assays above

c1ccc(Nc2ccccc2)cc1
active: [12] 3.51 µM | [15] 13 µM
not listed: [10]
inactive: all other assays above

CSC(=O)c1cccc2nnsc12
active: [15] 4.96 µM
not listed: [18]
inactive: all other assays above

CCCN(CCC)c1c([N+](=O)[O-])cc(C(F)(F)F)c(N)c1[N+](=O)[O-]
inactive: CD40, CD40 (gene 958) [6] | [7] | [8] | [11] | [12] | [14] | CD38, CD38 (gene 952) | CD69, CD69 (gene 969)
active: [1] 31.3 µM | [18] 30.6 µM | [2] 32.1 µM | [3] 30.5 µM | [4] 33.6 µM | [5] 37.3 µM | [9] 13.8 µM | [13] 20 µM | [15] 30.2 µM | [16] 30.7 µM | CD40, CD40 (gene 958) [17] 28.9 µM

COC(=O)c1c(Cl)nn(C)c1S(=O)(=O)NC(=O)Nc1nc(OC)cc(OC)n1
not listed: [10]
inactive: all other assays above

C[C@]12CC[C@@H]3c4ccc(O)cc4C[C@@H](CCCCCCCCCS(=O)CCCC(F)(F)C(F)(F)F)[C@H]3[C@@H]1CC[C@@H]2O (some centres undefined)
not listed: [10]
inactive: all other assays above
